Anthrax LF inh2: inhibitors of Bacillus anthracis lethal factor protease; P15917; multiplex microsphere protease cleavage assay, LF; inhibition, % at 10 µM; 360,000 tested, 0.12% active; AID 588501; note: plate controls were buffer without enzyme for full effect and enzyme alone for no effect
Target sequence (P15917 whole entry, looked up): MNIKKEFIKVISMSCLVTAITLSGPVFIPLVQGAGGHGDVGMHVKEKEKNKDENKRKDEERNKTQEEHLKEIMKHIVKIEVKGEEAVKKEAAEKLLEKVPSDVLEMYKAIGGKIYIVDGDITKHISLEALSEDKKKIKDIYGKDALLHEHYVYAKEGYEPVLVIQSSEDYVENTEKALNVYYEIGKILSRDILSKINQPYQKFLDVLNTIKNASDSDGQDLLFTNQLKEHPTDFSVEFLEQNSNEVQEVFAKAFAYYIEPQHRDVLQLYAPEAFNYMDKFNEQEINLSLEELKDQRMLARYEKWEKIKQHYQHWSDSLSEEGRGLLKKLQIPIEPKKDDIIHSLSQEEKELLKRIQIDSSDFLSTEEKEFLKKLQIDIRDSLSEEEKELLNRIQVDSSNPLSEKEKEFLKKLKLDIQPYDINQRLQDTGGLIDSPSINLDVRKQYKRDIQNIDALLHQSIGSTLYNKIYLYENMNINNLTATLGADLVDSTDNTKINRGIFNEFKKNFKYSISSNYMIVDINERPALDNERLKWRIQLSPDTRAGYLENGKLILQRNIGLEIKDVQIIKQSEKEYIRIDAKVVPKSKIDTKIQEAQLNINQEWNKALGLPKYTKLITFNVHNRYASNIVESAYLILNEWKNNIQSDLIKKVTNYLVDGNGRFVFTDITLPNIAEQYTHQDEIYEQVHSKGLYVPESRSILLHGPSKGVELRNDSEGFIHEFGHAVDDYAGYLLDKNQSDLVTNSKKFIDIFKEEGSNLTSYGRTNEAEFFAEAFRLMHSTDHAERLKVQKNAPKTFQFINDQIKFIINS
BoNT-F LC inh: inhibitors of Botulinum neurotoxin F light chain protease; inhibition, % at 10 µM; Multiplex microsphere protease cleavage assay, flow cytometry; 360,000 tested, 0.22% active; in the data active = inhibition above about 35%, passing the limit was not always enough; inconclusive = no clear call, values can overlap the other calls; note: plate controls were buffer without enzyme for full effect and enzyme alone for no effect
BoNT A protease: inhibitors of Botulinum neurotoxin A light chain protease; multiplex microsphere protease substrate cleavage, flow cytometry; inhibition, % at 10 µM; 360,000 tested, 0.17% active; AID 588499; note: plate controls were buffer without enzyme for full effect and enzyme alone for no effect
Bead autofluor: counter-screen for toxin protease inhibitors: compound fluorescence; fluorescence intensity (no concentration beside the values); 360,000 tested, 3.1% active; compound autofluorescence counterscreen, microsphere flow cytometry; hits give high values; in the data active = fluorescence intensity above about 16000; inconclusive = no clear call, values can overlap the other calls
BJeLR viability: BJeLR cell viability loss. 300,000 tested, 0.17% active. BJeLR (HRASV12) viability, CellTiter-Glo ATP luminescence, 48 h. inhibition, % (no concentration beside the values). AID 1554; in the data active = inhibition above about 50%; inconclusive = no clear call, values can overlap the other calls
Numbers without * were called inactive; u = inconclusive; x = no result shown. In the library only some 3.5% were active in any assay of this set; here they are far more common. Cut-off read from the data, not from the text of the source, unless noted: active = inhibition above about 30%; inconclusive = no clear call, values can overlap the other calls; inactive = below that.

SMILES	Anthrax LF inh2	BoNT-F LC inh	BoNT A protease	Bead autofluor	BJeLR viability
Cc1ccc(-c2nnn(CC(=O)N(Cc3cccs3)C(C(=O)NC3CCCC3)c3ccco3)n2)o1 (configuration not stated)	-3	1	-1	16932*	0
O=C(Nc1ccc(S(=O)(=O)Nc2ncccn2)cc1)c1ccc(Br)s1	-2	-5	-2	16878*	1
C/C(=C\C(=O)c1ccc(Cl)cc1)Nc1ccc(N2CCOCC2)cc1	-7	-35	-10	16147*	1
COc1ccc(CCNC(=O)Cn2nnc(-c3cccc(OC)c3OC)n2)cc1OC	-2	-3	-1	22884*	0
COc1ccc(CCC(=O)N2CCN(C3CCCCC3)CC2)cc1	-1	0	0	20796*	1
CC(OC(=O)c1ccc(Cl)nc1)C(=O)NC1CCCC1 (configuration not stated)	-4	-8	-3	9164	x
CC(C)CC(NS(=O)(=O)c1cccc(C(=O)O)c1)C(=O)O (configuration not stated)	-4	-8	0	4252	-3
Cc1ccc(C(=O)N2N=C(c3ccccc3O)CC2c2ccccc2)cc1 (configuration not stated)	17	9	-2	2967	-13
COC(=O)c1ccc(CSc2ncn[nH]2)o1	2	-3	u	20355*	-5
Cc1c(C(=O)NC(=S)Nc2ccc(N3CCOCC3)cc2)cccc1[N+](=O)[O-]	-1	-2	1	2685	2
CSc1ccc(C(=S)N2CCN(Cc3ccccc3)CC2)cc1	-17	13	7	19865*	8
COc1ccc(CNC(=O)COC(=O)c2cc(C)oc2C)cc1	-2	-1	0	4124	x
Cc1ccc(S(=O)(=O)NC(=O)C2(C)CCN2C(=O)Cc2ccc(Cl)cc2Cl)nc1 (configuration not stated)	2	-7	0	3969	x
CCC(C)(C(=O)NC1CCCC1)N(Cc1ccco1)C(=O)c1ccc2c(c1)OCO2 (configuration not stated)	-4	-1	-2	17659*	3
COc1ccc(N(C(=O)CCl)C(C(=O)NCCc2ccccc2)c2cccs2)cc1Cl (configuration not stated)	0	-4	0	2047	139*
COc1ccc(S(=O)(=O)Cc2ccccc2)cc1N	0	-5	-2	23710*	14
Cc1nn(C)c(C(=O)N2CCc3ccccc32)c1Cl	-1	0	u	21851*	7
Cc1cc(C)n2nc(SCC(=O)Nc3ccccc3)nc2n1	-2	-4	-2	4384	-2
O=S(=O)(Nc1ccccc1)c1cccc2nsnc12	-3	u	-3	3667	-13
CCOc1cc(C(c2c(C)[nH][nH]c2=O)c2c(C)[nH][nH]c2=O)ccc1OCc1ccc([N+](=O)[O-])cc1	0	-6	0	22205*	13
CC1(C)C2([N+](=O)[O-])CN3CC1([N+](=O)[O-])CN(C2)C3c1ccccc1 (configuration not stated)	1	6	4	22107*	17
CCOC(=O)c1cnn(-c2nc(-c3ccccc3F)cs2)c1C(F)(F)F	-12	0	u	19894*	-4
CC1CC(C)C(=O)C(C(CC2CC(=O)NC(=O)C2)OC(=O)CC(=O)c2ccccc2)C1 (configuration not stated)	-2	-3	-1	3709	x
Cn1c(=O)cc(OCC(=O)N2CCN(c3cccc(C(F)(F)F)c3)CC2)c2ccccc21	-5	1	2	20645*	-13
CCc1nc2c(OCCC3CCCCC3)cccn2c1N(C)C(=O)c1ccc(OC)cc1	-7	2	0	3960	x
SMILES	Anthrax LF inh2	BoNT-F LC inh	BoNT A protease	Bead autofluor	BJeLR viability
CCOC(=O)c1ccc(-c2ccc(/C=N/NC(=O)Cc3nnc(N)s3)o2)cc1	-4	-2	0	4203	-4
Cc1ccc(-c2cc(NC(=O)CSc3n[nH]c(N)n3)n(-c3ccccc3)n2)cc1	-4	4	0	4856	-4
CC(C)(C)C(=O)CN1C(=O)C2(OCCO2)c2ccccc21	4	10	1	3659	-4
CCN1C(=O)C(CC(=O)NCc2ccc(Cl)cc2)N(CC)C1=O (configuration not stated)	0	-1	-1	20390*	-5
CCc1ccc(CNC(=O)Cc2ccc(NC(=O)C3=C(C)OCCS3)cc2)cc1	-6	-4	0	5842	53*
CCOc1ccc(N2C(=O)c3cccnc3C2Nc2ccc(Cl)cc2)cc1 (configuration not stated)	0	1	2	21889*	6
Cc1cc(CNC(=O)c2cc(COc3c(F)cccc3F)on2)nn1C	0	0	0	2443	-22
COc1cccc(/C=N/NC(=O)CC2C(=O)NN=C2C)c1OC (configuration not stated)	0	-6	1	3409	5
O=C(Nc1ccc2c(c1)OCO2)c1cc(-c2ccncc2)nc2ccccc12	-11	-32	2	3338	5
CC(=O)OC1CC(OC2C(O)CC(OC3C(O)CC(OC4CCC5(C)C(CCC6C5CC(O)C5(C)C(C7=CC(=O)OC7)CCC65O)C4)OC3C)OC2C)OC(C)C1OC1OC(CO)C(O)C(O)C1O (configuration not stated)	-6	0	1	7394	x
Cc1ccc(C)c(NC(=S)N(C)CCO)c1	0	2	-1	4354	9
Cc1ccc(C(O)c2nc3ccccc3n2C)cc1 (configuration not stated)	-18	35*	-2	4123	10
CCc1nc(N)nc(N)c1-c1ccc(Cl)cc1	0	-2	0	5935	62*
O=C(NCCC1=CCCCC1)C(=O)NCc1ccccc1Cl	1	-5	u	16906*	-8
COc1cccc(OCC(O)CO)c1 (configuration not stated)	-5	-7	-1	5830	-10
O=C(OCc1ccc(COC(=O)c2cccnc2Cl)cc1)c1cccnc1Cl	-7	-4	0	4600	-3
CCNC(=S)NNC(=O)c1cc(-c2ccc(OCC)cc2)nc2ccccc12	1	3	0	8176	54*
CCn1c(C)cc(C(=O)CSc2nnc(C3CC3)n2C2CC2)c1C	-2	-8	0	3998	x
O=C(Nc1ccc2c(c1)OCCO2)C(CCc1ccccc1)N1CCC(Cc2ccccc2)CC1 (configuration not stated)	2	-6	0	4430	x
CC(C)CCNC(=O)CCCC1=NS(=O)(=O)c2ccccc2N1	1	7	1	2697	11
Cc1ccc(O)c(C(=O)c2cc(C#N)c(=O)n(-c3c(C)n(C)n(-c4ccccc4)c3=O)c2)c1	-1	0	-1	16705*	-1
C[C@@H]1O[C@H](C2CCCC2)Cc2[nH]c(=S)[nH]c(=O)c21	0	0	0	5836	x
O=S1(=O)N=C(N2CCc3ccccc3C2)c2ccccc21	0	2	1	3909	-3
CCOC(=O)C1(C)CCN1C(=O)c1cc(OC)ccc1Br (configuration not stated)	-3	6	0	3614	x
O=C(O)c1ccc(C(=O)O)c(C(=O)c2ccccc2)c1	1	-5	-3	17146*	8
SMILES	Anthrax LF inh2	BoNT-F LC inh	BoNT A protease	Bead autofluor	BJeLR viability
COc1ccc(C)cc1-n1nnnc1SCC(=O)N1CCC(C(=O)Nc2nccs2)CC1	-1	-2	u	23303*	-1
CC(OC(=O)CNC(=O)C12CC3CC(CC(C3)C1)C2)C(=O)Nc1ccc(S(N)(=O)=O)cc1 (configuration not stated)	3	-2	0	4411	-6
CCOC(=O)C(=O)Nc1ccccc1C(=O)Nc1ccc(OC)cc1	-18	12	8	19641*	-2
C=CCNC(=S)NNC(=O)c1ccc(OC(C)C)cc1	-9	-12	-1	9572	10
CCN(CC)C(=O)C1=C(C)N(Cc2ccc(F)cc2)C(=O)C(CC(=O)NCCCN(C)C)C1 (configuration not stated)	-5	-3	0	3326	x
Cn1cnnc1Sc1nc([N+](=O)[O-])nn1C	1	-1	0	2226	1
Cc1ccc(Cn2nnc3c(=O)[nH]c(C4CCN(C(=O)c5cccs5)CC4)nc32)cc1	0	-3	-1	23099*	6

Compound activity from PubChem.
